About 83,000 compounds went through this panel and 20% of them were active in at least one assay; those are over-represented in the sample as a whole.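 Cell lines were cultured in 96-well plates, exposed to a single compound concentration, and assessed for percent growth 48 hours later.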 Unmarked numbers belong to inactive results. Calls of active or inactive are those of the source. The calls were made as follows: active = growth percent below 10; inactive = the rest.
What follows are compounds tested on TK-10 renal (assay: NCI-60 one-dose screen, 48 h (100 = growth as untreated, 0 = no growth, -100 = all killed)). Conditions: 10 µM unless noted.

Row | Compound | growth
1 | CCC(c1ccccc1)C(CC)c1ccc(O)c(O)c1 (stereo not drawn) | 106%
2 | CN1CCN(c2ccc3nc(-c4ccc5nc(-c6ccc(OCCC(C)(C)C)cc6)[nH]c5c4)[nH]c3c2)CC1 | 89.9%
3 | NC(N)=Nc1ccc(S(=O)(=O)O)cc1 | 108%
4 | O=C(/C=C/c1cc2ccccc2[nH]c1=O)/C=C/c1cc2ccccc2[nH]c1=O | -14.8% (active)
5 | Nc1ccc(Nc2nccc(-c3ccc4ccccc4c3)n2)cc1 | 58.7%
6 | C=C1CCC2C3(C)COC(c4ccc(OC)cc4Br)OC3CCC2(C)C1/C=C/C1=CCOC1=O (stereo not drawn) | 83.9%
7 | CCC(=O)Oc1ccc(/C(=C(\C)c2ccccc2)c2ccc(OCCN(CC)CC)cc2)cc1 | 87.4%
8 | CC(=O)/C(=C/c1cccc(Cl)c1)C(=O)c1ccccc1 | 96.6%
9 | NS(=O)(=O)c1ccc(-n2ncc3c(=O)[nH]c(CN4CCN(c5cc6c(cc5F)c(=O)c(C(=O)O)cn6C5CC5)CC4)nc32)cc1 | 119%
10 | COc1ccc(-c2nn(-c3ccccc3)cc2/C=C2\SC(=O)NC2=O)cc1 | 99.7%
11 | O=C(COc1cccc(/C=C2/Oc3ccccc3C2=O)c1)Nc1nccs1 | 83.7%
12 | CN1CCN(Cc2ccc(NC(=O)c3[nH]ncc3Nc3ncnc4sccc34)cc2)CC1 | 16.3%
13 | CC1=N/C(=C\c2cccc(Br)c2)C(=O)O1 | 101%
14 | COc1cc(C(=O)/C=C/c2c(C)n([O-])c3ccc(C)cc3[n+]2=O)cc(OC)c1OC | 26.6%
15 | CCN(CC)CC#CCOC(=O)[C@]1(C)CCC[C@@]2(C)[C@H]1CC(C=O)=C1C=C(C(C)C)CC[C@@H]12 | 77.1%
16 | C=C1CCC2C3(C)COC(c4ccccc4Br)OC3CCC2(C)C1C/C=C1/C(=O)OCC1OC(C)=O (stereo not drawn) | -48.5% (active)
17 | CCOC(=O)C(=Cc1ccccc1F)C(=O)OCC | 123%
18 | Cn1c2ccccc2c2c3c(c4c5ccccc5n(CCCCCC#N)c4c21)C(=O)N(O)C3=O | 42.1%
19 | CC(=O)C1=C(O)C=C2Oc3c(C(=O)/C=C/c4c(Cl)cccc4Cl)c(O)c(C)c(O)c3[C@]2(C)C1=O | -30.8% (active)

Row | Compound | growth
20 | Oc1ccc(Nc2nccc(-c3ccc4ccccc4c3)n2)cc1 | 49.4%
21 | COc1ccc(C(=O)/C=C/c2cc3ccccc3[nH]c2=O)cc1 | 24.7%
22 | C[C@@]1(N2C(=O)OC[C@@H]2c2ccccc2)C(=O)N([C@H](CC(=O)N2CCC(N3CCCCC3)CC2)C(=O)NCc2cccc(C(F)(F)F)c2)[C@@H]1/C=C/c1ccccc1 | 79.1%
23 | CCOC(=O)c1cnc2ccc(Br)cc2c1Nc1cccc(S(=O)(=O)NC)c1 | 114%
24 | CCN1CCN(Cc2ccc(NC(=O)Nc3nc4ccc(Oc5ccnc(C(=O)NC)c5)cc4s3)cc2C(F)(F)F)CC1 | -35.9% (active)
25 | O=c1c2c3c(sc2n2c(CCl)nnc2n1Cc1ccccc1)CCCC3 | -93.6% (active)
26 | COC(=O)[C@H](C(C)C)n1c(=O)c2cc(OC)c(OC)cc2c2cnc3[nH]ccc3c21 | 51.1%
27 | CC(=O)Oc1ccc(Nc2c3ccccc3nc3ccccc23)cc1 | 3.64% (active)
28 | COc1cc(NCCCCN=C(N)NC(N)=NC(C)C)c2ncccc2c1 | 90.4%
29 | CCN(CC)C12CCCCC1(C)C(C#N)(C#N)C(C#N)=C(N)O2 (stereo not drawn) | 93.2%
30 | O=C(CNC1C2CC3CC(C2)CC1C3)Sc1nnc2sc3ccccc3n12 (stereo not drawn) | 127%
31 | COc1ccc(-c2c3c(nc4n[nH]c(-c5ccc(Cl)cc5)c24)-c2ccccc2C(=O)C3=O)cc1 | -28.7% (active)
32 | O=C(/C=C\c1ccc2ccccc2n1)c1cc(Cl)ccc1O | 95.1%
33 | O=C1c2cc3c(cc2-c2c1c1cc(Cl)c(Cl)cc1c(=O)n2CCCn1ccnc1)OCO3 | 34.3%
34 | CC1(C)CC(=O)C(c2c(-c3ccccc3)[nH]c3[nH]c(=S)[nH]c(=O)c23)=C(O)C1 | 107%
35 | O=C(/C=C/c1cccc(Br)c1)c1ccccc1 | 69.7%
36 | O=C(CO[N+](=O)[O-])Nc1ccc(C(=O)/C=C/c2ccc(Cl)cc2)cc1 | 45.7%
37 | CN(C)c1ccc(/C=C\C2=[N+](C)c3ccccc3C2(C)C)cc1 | 27.8%
38 | COc1ccc(CCN2CC=Cn3c2nc2ccccc2c3=O)cc1 | 77.6%
